Results published in PubChem BioAssay (NCATS).
Inconclusive results are not listed. The source made the active and inactive calls. Calls come from the whole dose curve; as a rule, active = well fitted inhibition curve with a large enough effect; inconclusive = small, poorly fitted or top-dose-only effect; inactive = no such curve, though single readings can be large or run the other way.

Assay: Confirmatory screen NINDS Rhodamine qHTS for Zika virus inhibitors (AID 1347161); note: nearly all actives have a fitted effect of over 60% in size;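 for activity change, negative = inhibition: purified Zika NS2B-NS3 protease with linked NS2B cofactor domain and Rhodamine110 peptide substrate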
Conditions: purified enzyme assay, Rhodamine110 substrate fluorescence, 15 min; series mostly up to 114 µM; activity change, negative = inhibition: at the top concentration
Procedure, shortened: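 Aprotinin served as in-plate control. Conditions: 25 nM linked NS2B-NS3, pH 8.0 Tris buffer, titrated compounds, 15 min preincubation and 15 min reaction with 1.5 microM Rhod110 substrate at room temperature.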
Potency is the fitted concentration of half-maximal effect.

**Q.** For `O=C(Nc1ccc(/C=C/c2ccc(NC(=O)c3cc(S(=O)(=O)O)c4cccnc4c3O)cc2S(=O)(=O)O)c(S(=O)(=O)O)c1)c1cc(S(=O)(=O)O)c2cccnc2c1O`, which Potency is on record?
**A.** Its Potency is 2.51 µM (active).

**Q.** For `O=C(O)c1cc(N(Cc2ccc(C3CCCCC3)cc2)C(=O)c2ccc(Oc3ccccc3)cc2)ccc1O`, which Potency is on record?
**A.** The Potency was 1.97 µM (active).

**Q.** With `C=C1/C(=C/C=C2\CCC[C@]3(C)[C@@H]([C@H](C)/C=C/[C@@H](C)C(C)C)CC[C@@H]23)C[C@@H](O)C[C@@H]1O` as the compound, how does the Potency read?
**A.** The Potency was 49.4 µM (active).

**Q.** With `O=C(O)c1cccc(-c2ccc(-c3cn(C(=O)N4CCCCC4Cc4ccccc4)nn3)cc2)c1` (stereo not drawn) as the compound, how does the Potency read?
**A.** Its Potency is 3.5 µM (active).

**Q.** Which Potency does the source give for `N#Cc1ccc(N2N=C3c4ccc(C(=O)O)cc4CC[C@@H]3[C@@H]2C2CCCC2)cc1Cl` here?
**A.** The Potency was 1.75 µM (active).

**Q.** With `CC#C[C@@H](CC(=O)O)c1ccc(OCc2ccc(CN3CCC4(C=Cc5ccccc54)CC3)s2)cc1` as the compound, how does the Potency read?
**A.** Its Potency is 3.5 µM (active).

**Q.** With `COc1ccc(-c2ccccc2)cc1NS(=O)(=O)c1cc(Cl)cc(Cl)c1O` as the compound, how does the Potency read?
**A.** The Potency was 1.71 µM (active).

**Q.** For `O=C(O)c1ccc(N2C(=O)/C(=C/c3ccc(-c4ccc([N+](=O)[O-])cc4)o3)C=C2c2ccccc2)cc1`, which Potency is on record?
**A.** Its Potency is 1.75 µM (active).

**Q.** With `O=S(=O)(Nc1cc(Cl)c(Oc2cnc3ccccc3c2)c(Cl)c1)c1ccc(Cl)cc1Cl` as the compound, how does the Potency read?
**A.** The Potency was 2.21 µM (active).

**Q.** With `O=C(Nc1cc(C(F)(F)F)cc(C(F)(F)F)c1)c1cnc(Cl)nc1C(F)(F)F` as the compound, how does the Potency read?
**A.** Its Potency is 44.1 µM (active).

**Q.** For `CC(C)(C)Sc1c(CC(C)(C)C(=O)O)n(Cc2ccc(Cl)cc2)c2ccc(OCc3ccc4ccccc4n3)cc12`, which Potency is on record?
**A.** Its Potency is 3.93 µM (active).

**Q.** Which Potency does the source give for `Cc1cc(OCCCS(C)(=O)=O)cc(C)c1-c1cccc(COc2ccc3c(c2)OCC3CC(=O)O)c1` (stereo not drawn) here?
**A.** Its Potency is 7.84 µM (active).

**Q.** For `CC1=C(C(=O)OC2CCCCC2)C(c2ccc([N+](=O)[O-])cc2)C2=C(CC(C)(C)CC2=O)N1` (stereo not drawn), which “activity change, negative = inhibition” value is on record?
**A.** Its value is -3.05% (inactive).

**Q.** For `COc1ccc2cc(-c3cc(-c4cc(Cl)cc(Cl)c4)nn3C(C)c3ccc(C(=O)NCCC(=O)O)cc3)ccc2c1` (stereo not drawn), which Potency is on record?
**A.** Its Potency is 4.94 µM (active).

**Q.** With `CC#C[C@@H](CC(=O)O)c1ccc(OCc2cccc(-c3ccc(C(F)(F)F)cc3)c2)cc1` as the compound, how does the Potency read?
**A.** The Potency was 0.987 µM (active).

**Q.** With `CC(C)C[C@H](C(=O)O)c1cc(-c2ccc(C(F)(F)F)cc2)cc(-c2ccc(C(F)(F)F)cc2)c1` as the compound, how does the Potency read?
**A.** The Potency was 3.5 µM (active).

**Q.** For `O=C(O)c1ccc(S(=O)(=O)N(Cc2ccc(OC(F)(F)F)cc2)c2ncc(C(F)(F)F)cc2Cl)cc1`, which Potency is on record?
**A.** Its Potency is 3.93 µM (active).

**Q.** For `COc1ccc2nccc(C(=O)CC[C@@H]3CCN(CC#Cc4cc(F)cc(F)c4F)C[C@@H]3C(=O)O)c2c1`, which Potency is on record?
**A.** The Potency was 44.1 µM (active).

**Q.** With `Oc1cccc(-c2c3nc(c(-c4cccc(O)c4)c4ccc([nH]4)c(-c4cccc(O)c4)c4nc(c(-c5cccc(O)c5)c5ccc2[nH]5)CC4)C=C3)c1` as the compound, how does the Potency read?
**A.** The Potency was 20 µM (active).

**Q.** With `O=C(Nc1ccc(-c2ccc(Cl)c(Cl)c2)cc1)C1=C(O)c2ccccc2S(=O)(=O)N1` as the compound, how does the Potency read?
**A.** Its Potency is 2.48 µM (active).

**Q.** Which Potency does the source give for `Cc1noc(-c2ccc(-c3ccc(CC(=O)O)cc3)cc2)c1NC(=O)O[C@H](C)c1ccccc1Cl` here?
**A.** Its Potency is 4.94 µM (active).

**Q.** With `CCC(C)/C=C(C)/C=C/C1=CC2=CC(=O)C3(C)OC(C)(O)C(C(=O)OC)C3C2=CO1` (stereo not drawn) as the compound, how does the Potency read?
**A.** Its Potency is 21.5 µM (active).

**Q.** Which Potency does the source give for `CC(O)(C(=O)O)C1CCC2(C)C1CCC1(C)C2CCC2C3(C)CCC(O)C(C)(COC4OC(CO)C(O)C(O)C4O)C3CCC21C` (stereo not drawn) here?
**A.** Its Potency is 13.1 µM (active).

**Q.** For `C[C@H]1CO[C@@H]2Cn3cc(C(=O)NCc4ccc(F)cc4F)c(=O)c(O)c3C(=O)N12`, which “activity change, negative = inhibition” value is on record?
**A.** Its value is -3.08% (inactive).

**Q.** For `COc1cc(C(=O)O)ccc1NC(=O)C1NC(CC(C)(C)C)C(C#N)(c2ccc(Cl)cc2F)C1c1cccc(Cl)c1F` (stereo not drawn), which Potency is on record?
**A.** The Potency was 4.94 µM (active).

**Q.** Which Potency does the source give for `CCCCCc1ccc(/C=C/C(=O)Nc2cc(Cl)ccc2C(=O)O)cc1` here?
**A.** Its Potency is 1.75 µM (active).

**Q.** With `CCCCCCCOc1cc2c(cc1/C(C)=C/c1ccc(C(=O)O)cc1)C(C)(C)CCS2(=O)=O` as the compound, how does the Potency read?
**A.** Its Potency is 1.97 µM (active).

**Q.** With `Cc1cc(C)c2c(c1)C(N(Cc1cc(C(F)(F)F)cc(C(F)(F)F)c1)c1nnn(C)n1)CCCN2CC1CCC(C(=O)O)CC1` (stereo not drawn) as the compound, how does the Potency read?
**A.** The Potency was 4.94 µM (active).
